The full list was thinned out, with hits kept by preference.
Dicer processing: inhibitors of human Dicer processing of pre-microRNA; z-score at 25 µM; actives 6% (n = 47,000); Q9UPY3; cat-ELCCA pre-miR-21 Dicer processing, chemiluminescence; active compounds read high; in the data active = z-score above about 3, passing the limit was not always enough;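 also: higher signal means more uncleaved substrate so more Dicer inhibition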
Target sequence (Q9UPY3 whole entry, looked up): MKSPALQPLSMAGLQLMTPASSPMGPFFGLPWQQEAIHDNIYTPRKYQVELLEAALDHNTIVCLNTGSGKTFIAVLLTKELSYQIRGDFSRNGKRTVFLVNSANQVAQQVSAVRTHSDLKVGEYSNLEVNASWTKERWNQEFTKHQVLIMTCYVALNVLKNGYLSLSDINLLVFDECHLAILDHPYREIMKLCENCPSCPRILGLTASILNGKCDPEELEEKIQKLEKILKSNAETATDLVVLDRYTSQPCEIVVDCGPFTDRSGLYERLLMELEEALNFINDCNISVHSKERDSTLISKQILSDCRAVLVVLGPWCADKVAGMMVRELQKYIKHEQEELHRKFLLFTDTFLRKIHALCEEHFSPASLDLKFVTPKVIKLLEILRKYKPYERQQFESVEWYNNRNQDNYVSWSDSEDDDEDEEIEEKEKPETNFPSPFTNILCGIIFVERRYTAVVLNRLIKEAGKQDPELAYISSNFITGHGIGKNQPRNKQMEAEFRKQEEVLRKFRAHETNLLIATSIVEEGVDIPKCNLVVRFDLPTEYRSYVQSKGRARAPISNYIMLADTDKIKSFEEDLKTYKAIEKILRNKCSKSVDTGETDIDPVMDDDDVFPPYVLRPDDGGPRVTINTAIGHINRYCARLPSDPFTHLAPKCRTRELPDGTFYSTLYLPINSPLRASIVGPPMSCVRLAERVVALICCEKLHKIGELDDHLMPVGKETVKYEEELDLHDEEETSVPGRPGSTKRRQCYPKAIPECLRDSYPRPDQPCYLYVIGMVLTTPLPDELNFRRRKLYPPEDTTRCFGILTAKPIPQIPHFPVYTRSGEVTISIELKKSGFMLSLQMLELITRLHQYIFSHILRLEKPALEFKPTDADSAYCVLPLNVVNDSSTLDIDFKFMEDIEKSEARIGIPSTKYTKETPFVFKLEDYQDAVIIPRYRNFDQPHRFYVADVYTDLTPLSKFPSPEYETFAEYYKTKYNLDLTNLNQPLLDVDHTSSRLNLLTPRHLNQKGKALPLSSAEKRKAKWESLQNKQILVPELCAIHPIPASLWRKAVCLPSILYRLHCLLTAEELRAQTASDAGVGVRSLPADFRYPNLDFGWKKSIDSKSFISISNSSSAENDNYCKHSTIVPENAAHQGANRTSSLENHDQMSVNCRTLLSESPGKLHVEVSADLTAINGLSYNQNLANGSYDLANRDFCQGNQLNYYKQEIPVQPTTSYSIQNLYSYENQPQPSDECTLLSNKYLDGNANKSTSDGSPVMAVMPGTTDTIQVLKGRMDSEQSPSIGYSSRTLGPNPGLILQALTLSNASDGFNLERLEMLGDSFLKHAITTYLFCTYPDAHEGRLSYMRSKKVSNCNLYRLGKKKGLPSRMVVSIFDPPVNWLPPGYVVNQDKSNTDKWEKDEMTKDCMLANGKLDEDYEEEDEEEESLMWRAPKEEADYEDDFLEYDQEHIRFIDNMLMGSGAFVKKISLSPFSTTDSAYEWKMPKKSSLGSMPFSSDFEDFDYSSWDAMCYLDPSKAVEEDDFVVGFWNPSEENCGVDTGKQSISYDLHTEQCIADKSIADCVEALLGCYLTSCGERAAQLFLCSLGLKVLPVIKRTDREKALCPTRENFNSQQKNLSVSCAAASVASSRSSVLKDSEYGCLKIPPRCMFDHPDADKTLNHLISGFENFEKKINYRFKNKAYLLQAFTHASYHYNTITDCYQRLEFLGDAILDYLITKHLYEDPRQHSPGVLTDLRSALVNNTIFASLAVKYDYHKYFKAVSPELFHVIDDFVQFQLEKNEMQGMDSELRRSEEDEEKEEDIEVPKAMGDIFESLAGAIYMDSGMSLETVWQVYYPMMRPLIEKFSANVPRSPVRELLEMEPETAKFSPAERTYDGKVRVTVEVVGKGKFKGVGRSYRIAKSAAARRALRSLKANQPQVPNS
Of the large screens only hits and unclear results are named; the others gave an inactive call.

CC1(C)Cc2c(sc3ncn4nc(-c5cccs5)nc4c23)C(C)(C)N1	none
O=c1c2ccccc2nnn1CSc1ncnc2sc3c(c12)CCCC3	none
Brc1ccc2c(c1)CN(Cc1ccccc1)CO2	Dicer processing 4.5
CCCCCC1(C(=O)OCC)CC(C)(c2csc(N)n2)OC1=O (stereo unspecified)	none
O=C(O)c1ccc2[nH]cc(C(=O)O)c(=O)c2c1	none
COC(=O)C1=C(Nc2ccccc2NS(=O)(=O)c2ccc(C(F)(F)F)cc2Cl)CSC1	none
O=C1/C(=C\c2ccccc2)S(=O)c2ccccc21 (stereo unspecified)	none
CCOC(=O)C1(CC)CC(C)(c2csc(Nc3ccccc3Cl)n2)OC1=O (stereo unspecified)	none
CC1CCN(C(=O)c2cc3n(n2)C(C(F)(F)F)CC(c2ccc(Br)cc2)N3)CC1 (stereo unspecified)	Dicer processing 5.4
O=C(NC(c1ccccc1)c1ccc2cccnc2c1O)c1ccccc1 (stereo unspecified)	Dicer processing 6
O=[N+]([O-])c1c(Nc2ccc(Cl)cc2)ncnc1Nc1ccc(Cl)cc1	Dicer processing 3.5
COc1cccc(-c2nc(-c3ccccc3)no2)c1	none
COc1ccccc1-c1coc2cc(OCC(=O)OC3CCCCC3)ccc2c1=O	none
CC(=O)Nc1nc(C)c(-c2csc(Nc3ccc(O)cc3)n2)s1	none
O=C1C(=O)N(Cc2cccnc2)C(c2cccnc2)/C1=C(\O)c1ccc(Cl)cc1 (stereo unspecified)	none
Cc1ccc(C)c(CSc2nc(C3CCCCC3)c(C#N)c(=O)[nH]2)c1	Dicer processing 4.26
Cc1[nH]c2ccccc2c1C1(O)C(=O)N(Cc2cccs2)c2ccc(Cl)cc21 (stereo unspecified)	none
Cc1ccc(C2CC(C(F)(F)F)n3nc(C(=O)N(C)Cc4c(C)nn(C)c4C)cc3N2)cc1 (stereo unspecified)	none
CCN(CC)c1nc(C)nc2c1sc(=S)n2-c1ccccc1	none
CCn1c[n+](CC(O)COc2ccccc2OC)c2ccccc21 (stereo unspecified)	Dicer processing 7.69
FC(F)(F)c1cnc(NCCNc2cnc3ccccc3n2)c(Cl)c1	none
CCCOCCOC(=O)C1=C(C)NC2=C(C(=O)CCC2)C1c1ccc(OC)cc1OC (stereo unspecified)	none
O=C1c2oc3ccccc3c(=O)c2C(c2ccc(O)cc2)N1Cc1ccccc1Cl (stereo unspecified)	none
CCCC(=O)c1cc2cc(Br)cc(Br)c2oc1=O	none
COc1cc(NC(=O)/C=C/C(=O)O)cc(OC)c1OC	none
CCCOC(=O)C1=C(C)NC2=C(C(=O)CC(C)(C)C2)C1c1ccc(Br)cc1 (stereo unspecified)	none
CSc1sc(C(=O)Nc2cccc(C(F)(F)F)c2)cc1C#N	none
COc1ccccc1Nc1nc2nonc2nc1Nc1cccc(Br)c1	none
Cc1c(C(=O)O)cc(-c2ccccc2)n1-c1ccccc1	none
COC(=O)c1c(C)oc2ccc(OC(C)C(=O)O)cc12 (stereo unspecified)	none
O=C(c1ccccc1)n1ccc(-c2cccs2)n1	none
Cc1ccc2ncnc(NCc3ccco3)c2c1	Dicer processing 4.49
FC(F)(F)c1ccnc(NCCNC(=S)NCCc2ccccc2)n1	none
O=C1OC(c2cccnc2Oc2ccc(Cl)cc2)=N/C1=C\c1ccc(Cl)cc1	none
O=S(=O)(Nc1ccc(N2CCCCC2)cc1)c1ccc(-c2cc(C(F)(F)F)on2)s1	none
CCOC(=O)c1c(NC(=S)N2CCN(C)CC2)sc(C)c1C	none
O=C1ON=C(CSc2ccccc2)/C1=C/c1ccccc1	none
O=C(Nc1ccc2ccccc2n1)Nc1ccccc1F	none
C=CCN/C=C(\C#N)S(=O)(=O)c1ccc(Cl)cc1	none
CN(C)c1ccc(C=C2C(=O)N(c3ccccc3)C(=O)N(c3ccccc3)C2=O)cc1	none
Cc1ccc(-c2cc(C(=O)O)c3ccccc3n2)s1	none
COc1ccc(CCN2C(=O)CCC(C(=O)O)C2c2cc(OC)c(OC)c(OC)c2)cc1OC (stereo unspecified)	none
O=C1c2cccc3cc([N+](=O)[O-])cc(c23)C(=O)N1Cc1ccncc1	Dicer processing 3.49
Cc1cc(NNC(=O)c2ccc(Cl)cc2)nc2c1c(C)nn2C	none
Cc1ccccc1S(=O)(=O)Nc1ccc2oc3c(c2c1)CCCC3	Dicer processing 3.9
COc1cc2c(cc1OC)C(c1cccc(C)c1)N(C(=O)c1sc3ccccc3c1Cl)CC2 (stereo unspecified)	none
Cc1nnsc1C(=O)Nc1cc(-c2ccccc2)nn1C	none
O=S(=O)(c1ccc2ccccc2c1)N1CCN(C2CCN(Cc3ccccc3)CC2)CC1	Dicer processing 3.2
Cc1cc2n(n1)C(c1ccc(O)cc1O)Nc1c(C)cccc1-2 (stereo unspecified)	none
Cc1ccc(C)c(Oc2coc3cc(OCC(=O)OCC(C)C)ccc3c2=O)c1	none
COc1cc(Sc2ccc(Cl)cc2)ccc1[N+](=O)[O-]	none
CCCOC(=O)C1=C(C)Nc2nnnn2C1c1ccccc1OCC (stereo unspecified)	Dicer processing 3.43
CCOC(=O)c1cc2nc3sccn3c2s1	none
O=C(CSc1n[nH]c(=O)n1C1CC1)c1cc(-c2ccccc2)no1	none
CCOC(=O)c1sc(-c2ccccc2)nc1O	none
O=C(Nc1nccs1)c1ccc2noc(-c3ccccc3)c2c1	none
CC(C)(C)c1cc(NS(=O)(=O)c2ccc(C#N)cc2)no1	none
C#CC(CC)(CC)NC(=S)NCCc1ccccc1	none
Cc1nnc(N2C(=O)C(O)=C(C(=O)c3cccs3)C2c2ccccc2)s1 (stereo unspecified)	none
c1ccc(Nc2nc(Nc3ccccc3)nc(N3CCOCC3)n2)cc1	none
CC1CCCCC1N1CN=C(Nc2nc3ccccc3s2)NC1 (stereo unspecified)	Dicer processing 3.8
O=[N+]([O-])c1ccsc1Oc1ccc(Cl)cc1Cl	Dicer processing 4.2
Cc1c(C)c(C)c(S(=O)(=O)Oc2ccc(Cl)c(Cl)c2)c(C)c1C	none
CCn1c(NCc2cc(OC)ccc2OC)nc2ccccc21	none
Cc1cc(=O)oc2cc(NS(=O)(=O)c3ccccc3)ccc12	none
COc1ccc(OC)c(C2C(C#N)=C(N)Oc3n[nH]c(C)c32)c1 (stereo unspecified)	none
CC1CCC2C(=O)N(c3ccc(C(C)(C)C)cc3)C(=O)C2C1 (stereo unspecified)	none
CC(/C=N/OC(=O)c1ccc(F)cc1)=N\Nc1c(Cl)cc(Cl)cc1Cl	none
Cc1ccccc1C1CC(=O)NC(SCC(=O)OCc2ccccc2)=C1C#N (stereo unspecified)	none
CCn1c2ccccc2c2cc([N+](=O)[O-])ccc21	none
COc1ccc2c(c1)c(=O)oc1cc(OCC(N)=O)ccc12	none
CCOc1ccc(S(=O)(=O)n2cnc3ccccc32)cc1	Dicer processing 4.7
Nc1ccc2nc(-c3ccccc3)oc2c1	Dicer processing 4
COc1cccc(CN2CCN(Cc3ccccc3Br)CC2)c1OC	none
CC(C)N(CCC#N)C(=O)Nc1ccccc1Cl	none
COc1ccc(O)c(C2=NN3C(C2)c2ccccc2OC3c2ccc(OC)c(O)c2)c1 (stereo unspecified)	none
O=C(c1ccc(Cl)cc1)c1cnc2ccccc2c1-c1ccccc1	none
CSC1=N/C(=C\c2cccc(Cl)c2)C(=O)N1Cc1ccc(Cl)cc1	none
COC(=O)C1=C(C)NC2=C(C(=O)CCC2)C1c1ccc(C(=O)OC)cc1 (stereo unspecified)	none
O=C(CSc1nc2ccccc2nc1N1CCCC1)NCC1CCCO1 (stereo unspecified)	none
O=C(COc1ccc(Cl)cc1)NC1CCS(=O)(=O)C1 (stereo unspecified)	none
N#CC(C(=O)c1cccc(C(F)(F)F)c1)=C1SCCCCS1	none
CN(C)CCN1C(=O)C(=O)/C(=C(\O)c2ccc(F)cc2)C12C(=O)N(C)c1ccccc12 (stereo unspecified)	none
CC1CCN(C(=O)C(C(=O)c2ccc(Br)cc2)n2ccccc2=O)CC1 (stereo unspecified)	none
CN1C(=O)C2(/C(=C(/O)c3ccccc3)C(=O)C(=O)N2CCCN2CCOCC2)c2ccccc21 (stereo unspecified)	Dicer processing 5.3
